# Source: PubChem BioAssay AID1671194 (National Center for Advancing Translational Sciences (NCATS), 2021)
# The campaign covered roughly 140,000 compounds. About 240 (0.17%) were called active. A call without a number means that no potency is given here. Another 9% or so got no clear call; they are omitted. This is one part of a sample in which actives are shown more often than they occur. Calls come from the whole dose curve; as a rule, active = well fitted inhibition curve with a large enough effect; inconclusive = small, poorly fitted or top-dose-only effect; inactive = no such curve, though single readings can be large or run the other way.
# Assay: Primary qHTS assay for inhibitors of alpha-synuclein gene (SNCA) expression; note: nearly all actives have a fitted effect of over 45% in size
# Settings: HEK-293 SNCA-luciferase knock-in, luminescence, 24 h; series mostly up to 57.2 µM
# Potency is the fitted concentration of half-maximal effect.
row,SMILES,Potency
1,COc1ccc(CC2CCOC3(CCN(C(=O)NCC(C)C)CC3)C2)cc1 (stereo unspecified),inactive
2,CCCCn1c(=O)c(C(=O)N2CCN(C(=O)c3ccccc3)CC2)nc2cccnc21,inactive
3,O=S(=O)(c1ccccc1)N1CCC(F)(c2nc(Cc3ccccc3)no2)CC1,inactive
4,CC[C@H]1CN(C(=O)c2ccc(F)cc2)CC[C@H]1CC(=O)N[C@@H](CO)CC(C)C,inactive
5,COc1ccc(NC(=O)c2c(C)oc3ccn(Cc4ccc(F)cc4)c(=O)c23)c(OC)c1,inactive
6,CCCNC(=O)C1CCC(Cn2c(=O)c3sccc3n(Cc3ccccc3F)c2=O)CC1 (stereo unspecified),inactive
7,Cc1ccc(C(=O)N2CCCN(C(=O)C3CC3)c3ccccc32)cc1F,inactive
8,Cc1noc([C@@H]2CN(CCCc3ccccc3)C[C@H]2CO)n1,inactive
9,COc1ccc(C(=O)N2CCCC2C(=O)N2CCCC2c2nc3ccncc3[nH]2)cc1 (stereo unspecified),inactive
10,CCOc1ccc(N(Cc2ccccc2)C(=O)c2nc(S(C)(=O)=O)ncc2Cl)cc1,6.31 µM (active)
11,N#Cc1ccc(CN2CCN(c3nccc(Cl)n3)C(=O)C2)cc1,inactive
12,CCCCn1c(=O)c(C(=O)NCCSC)nc2cccnc21,inactive
13,COc1ccc(-c2cc3nc4c(c(=O)n3[nH]2)CCN(C(=O)c2ccccc2C)C4)cc1,inactive
14,O=C(O)CCC(=O)N1Cc2ccccc2CC2(CCN(Cc3ccc(O)cc3)C2)C1 (stereo unspecified),inactive
15,Cc1ccccc1NC(=O)c1cc2cn(C(C)C)cc2s1,inactive
16,Cc1cccc(-n2ccnc2SCC(=O)Nc2cccc3ccccc23)c1C,20 µM (active)
17,COc1ccc(Cc2nnc3ccc(C(=O)NCCc4ccc(F)cc4)cn23)cc1,inactive
18,Cc1ccccc1-c1ccnc(-c2nnc(C)n2C(C)C)c1,inactive
19,C=CCn1nc(C(=O)N2CCOCC2)c2c1CCC(NCC1(c3ccccc3)CCCCC1)C2 (stereo unspecified),inactive
20,Cn1nc(C2CC2)cc1NC(=O)c1ccc(C(F)(F)F)cc1,inactive
21,COc1cccc([S+](=O)([O-])N2CCC3(CC(c4cccnc4)=NO3)C2)c1 (stereo unspecified),inactive
22,CC(C)NC(=O)C1CCC(Cn2c(=O)c3sccc3n(Cc3ccc(F)cc3)c2=O)CC1 (stereo unspecified),inactive
23,O=C(NCC1Cn2cccc2CN1Cc1ccccc1)c1ccco1 (stereo unspecified),inactive
24,COc1cccc(-c2cccc(C(=O)N3CCCC3C(=O)NCc3ccccc3Cl)c2)c1 (stereo unspecified),inactive

row,SMILES,Potency
1,Cc1nn2c(c1-c1ccccc1-c1ccccc1)N(C(=O)CN1CCOCC1)CCC2,inactive
2,Cn1ncc2c(C(=O)NCc3cccs3)cc(-c3ccc(Cl)nc3)nc21,inactive
3,O=C(NC1CCCCC1)[C@H]1O[C@H](CCN2CCNCC2)CC[C@@H]1O,inactive
4,Cc1ccc(CN2CCOc3cc([S+](=O)([O-])N(C)C)ccc3C2)c(F)c1,inactive
5,O=C(c1n[nH]c2c1CCCC2)N1CCC2(CC1)NC(=O)N(c1ccc(F)cc1)N2,inactive
6,O=C(Nc1ccc([C@H]2OCC(=O)N(Cc3ccc(F)cc3)[C@@H]2CO)cc1)c1cccnc1,inactive
7,CCOc1ccc(NC(=O)CSc2ncnc3c2sc2ccccc23)cc1,inactive
8,CC(=O)N1CCC(N[C@H]2C[C@@H](Cc3cc(CN(C)c4ccccc4)on3)C2(C)C)CC1,inactive
9,O=C(c1cccs1)N1CCCCCC1CN1CCCC1 (stereo unspecified),inactive
10,O=C(Cc1c[nH]c2ncc(-c3ccccc3F)cc12)N1CCOCC1,inactive
11,COc1ccccc1-n1c(=O)c(C(=O)N2CCN(C(=O)Cc3ccc(F)cc3)CC2)nc2cccnc21,inactive
12,CCOC(=O)C1(Cc2ccc(F)cc2F)CCCN(Cc2cccc(OC)c2O)C1 (stereo unspecified),inactive
13,COC(=O)c1cccc(NC(=O)N2CCc3c(nc4cc(-c5ccccc5)[nH]n4c3=O)C2)c1,inactive
14,O=C([C@@H]1C[C@H](c2ccc(F)cc2)N([S+](=O)([O-])C2CC2)C1)N1CCN(c2ccccn2)CC1,inactive
15,Cc1cccc(-c2nc3ccc(C(=O)N4CCCCC4)cc3o2)n1,7.94 µM (active)
16,CN1C(=O)[C@@H]2C[C@@H](O)CN2C2(CN(Cc3ccoc3)C2)C1=O,inactive
17,CCOc1cccc(CN2CCC3(CC2)CN(C)CC3COC)c1 (stereo unspecified),inactive
18,O=C1CCN(S(=O)(=O)c2ccc3c(c2)CCC3)CCCC(c2nc(-c3cnccn3)no2)CCN1 (stereo unspecified),inactive
19,COc1ccc(-c2ccc3c(n2)CN(CCOc2ccccc2)C(=O)CO3)cc1F,inactive
20,CN1CCN(C[C@@H]2CN(C(=O)CCc3c[nH]c4ccccc34)C[C@@H]2CO)CC1,inactive
21,COCCNC(=O)[C@@H]1C[C@H](Oc2cccnc2)CN1C(=O)C1CC=CC1,inactive
22,COc1cccc(-c2ccnc3nc(Cc4cc(F)cc(F)c4)nn23)c1,inactive
23,Cc1nn2c(c1-c1ccccc1N1CCCC1)N(C(=O)c1ccc(Oc3ccccc3)cc1)CCC2,inactive
24,Fc1ccc(-c2ccnc3nc(C4CCC4)nn23)cc1,inactive

row,SMILES,Potency
1,O=C(c1ccccc1C1CCNC1)N1CCN(C/C=C/c2ccccc2)CC1 (stereo unspecified),inactive
2,NCc1ccccc1-c1cccc(O)c1,inactive
3,O=C(c1nc2cccnc2n(Cc2ccccc2)c1=O)N1CCN([S+](=O)([O-])c2ccccc2)CC1,inactive
4,Cc1ccc(CN2CCC(Oc3cnc4c(ccn4CCN[S+](C)(=O)[O-])c3)CC2)c(F)c1,inactive
5,Cc1ccccc1CN1Cc2nc(NCc3ccncc3)ccc2OCC1=O,inactive
6,Cc1cc(C)cc(-n2ccnc2SCC(=O)Nc2nc3ccccc3s2)c1,inactive
7,COCCNC(=O)c1nc2sccn2c1-c1cccc(OC)c1,inactive
8,Cc1ccc(S(=O)(=O)N2CCC3(CC2)C(=O)N(CC(=O)NC(C)C)CN3c2ccccc2)cc1,inactive
9,COCCCn1c(C)cnc1CC1CCN(C(=O)CC2CCCCC2)CC1,inactive
10,CCc1nc2c(c(-c3ccc(O)cc3)n1)CCN(Cc1cccc(OC)c1)CC2,inactive
11,COc1ccc(OC)c(CN2CCC3(CC2)COCCN3C(=O)OCc2ccccc2)c1,inactive
12,Cc1cn2nc(C(=O)Nc3ccc(F)cc3C)cc2c(N(C)Cc2ccccc2)n1,inactive
13,CCOc1cc(C)c(CN2C[C@@H](CN(C)C)C[C@H](CO)C2)cc1C(C)C,inactive
14,O=C(CCn1ccn2nc3c(c2c1=O)CCCC3)Nc1ccc(Cl)c(C(F)(F)F)c1,inactive
15,Cc1ccccc1C(=O)N1CCC2(CC1)CCN(Cc1cccs1)c1ccccc1O2,inactive
16,C[C@H](C(=O)N1Cc2ccccc2CC2(CCN(Cc3ccncc3)CC2)C1)c1ccccc1,inactive
17,CC(C)(C)c1csc(NC(=O)c2ccc3c(c2)OCCN(C2CCC2)C3)n1,inactive
18,CC(C)=CCC1(CO)CCCN(Cc2ccccc2OCCO)C1 (stereo unspecified),inactive
19,CCn1cc2nc(SCc3ccccc3Cl)n(CCc3ccccc3)c(=O)c2n1,14.1 µM (active)
20,COc1cccc(-c2ccc(C(=O)N3CCC(C(=O)NCc4cccs4)CC3)cc2)c1,inactive
21,c1cc(-c2nc3ccncc3[nH]2)ccn1,inactive
22,COc1cccc(NC(=O)Nc2ccc3c(c2)N(C)C(=O)c2ccccc2S3)c1,20 µM (active)
23,O=C(O)COc1ccc(-c2nccc3c2C(=O)N(Cc2ccccc2)CC(COc2cccc(C(F)(F)F)c2)O3)cc1 (stereo unspecified),inactive
24,Cc1cccc(C(=O)N2CCC3(CC2)CC(CC(=O)NCc2ccncc2)CCO3)c1 (stereo unspecified),inactive

row,SMILES,Potency
1,CC[C@H]1CN(C(=O)Nc2cccc(C(F)(F)F)c2)CC[C@H]1CC(=O)NCCSC,inactive
2,CNC(=O)[C@H]1C[C@H](Oc2ccccc2)CN1C(=O)CCn1nc(C)cc1C,inactive
3,Cc1ccc(OCC(=O)N2CCC(c3nn(C)c4c3COCC4)CC2)cc1,inactive
4,COc1ccc(-c2cn3cc(C(=O)NCc4ccc(F)cc4)nc3s2)cc1,inactive
5,CC1=C[C@@H](CN2CCCC2)[C@H](C(C)C)C[C@H]1Cc1nnc(-c2ccc([N+](=O)[O-])cc2)o1,inactive
6,O=C(CSc1nccn1-c1ccc(F)cc1)Nc1cccc2ccccc12,inactive
7,N[C@@H]1CCN(Cc2cccc(Oc3ccc(F)cc3)c2)C[C@H]1O,inactive
8,COCCOCC1(CNS(=O)(=O)c2c(C)noc2C)C[C@@H](O)[C@@H](O)C1 (stereo partly specified),inactive
9,O=C(c1cccs1)N1CC[C@H](c2nnc(Cc3c[nH]c4ccccc34)o2)C1,inactive
10,CCN1C(=O)C2CC3(CCN(C(=O)c4nccn4C)CC3)CN2C1=O (stereo unspecified),inactive
11,Cc1cccc(Cc2c(C)nc3nc(SCc4ccccc4Cl)nn3c2C)c1,inactive
12,COc1ccc(CN2CC(Oc3ccc(OC)cc3)C2)cc1,inactive
13,CC(=O)N1CCN(C(=O)C2CCCN2Cc2ccc(-c3cc(C)cc(C)c3)cc2)CC1 (stereo unspecified),inactive
14,CCn1ccc(C(=O)N2CCC(C3CCN(C(C)=O)CC3)C2)n1 (stereo unspecified),inactive
15,Cc1nc(N2CCC(NCCNc3ccncc3C)CC2)c2ccsc2n1,inactive
16,O=C(NCC1CC1)c1ccc2nnc(Cc3ccc(Cl)cc3)n2c1,inactive
17,COc1cccc(CNC(=O)N2CCCC3(C2)Nc2cccnc2NC3=NC2CCCC2)c1 (stereo unspecified),inactive
18,O=C(COc1ccc(F)cc1)NC1CCc2n[nH]c(=O)n2CC1 (stereo unspecified),inactive
19,Cc1nnc(-c2cc(-c3ccccc3)ccn2)n1CCc1ccccc1,inactive
20,O=C1NC2(CCCN([S+](=O)([O-])c3ccccc3)C2)COc2ccccc21 (stereo unspecified),inactive
21,O=[S+]([O-])(c1ccccc1)N1CC2(CCCCN2Cc2cccnc2)Cc2ccccc21 (stereo unspecified),inactive
22,O=S(=O)(c1ccccc1)N1CCC(CCOc2ccccc2)C1 (stereo unspecified),inactive
23,COC[C@H]1CCCN1C(=O)C[C@@H]1C[C@H]2O[C@H](CNC(=O)N[C@@H](C)c3ccccc3)[C@@H](O)[C@H]2O1,inactive
24,CCN(CC)CCNC(=O)C1N(C(C)C)C(=O)C12CCCC2 (stereo unspecified),inactive

row,SMILES,Potency
1,O=C1NCCCCCCN(Cc2ccncc2)[C@@H]2CN(CC3CC3)CC[C@@H]12,inactive
2,c1ccc(CNC[C@H]2Cn3cc(-c4ccccc4)nc3CO2)cc1,inactive
3,Cc1ccccc1C(=O)N1CCC(C(=O)N2CCC(c3nc4ccncc4[nH]3)C2)CC1 (stereo unspecified),inactive
4,CCc1cccc2c(C(CC(=O)NC(C)CC)c3cccc(OC)c3)c[nH]c12 (stereo unspecified),inactive
5,Cc1ccc2c(C(=O)N3CCCC(C#N)C3)cc(-c3cnn(C(C)C)c3)nc2c1 (stereo unspecified),inactive
6,COc1ccc(-c2ncc3c(n2)OCCN(CC2CC2)C3=O)cc1,inactive
7,CCS(=O)(=O)NCC1(COc2ccc(C(F)(F)F)cn2)C[C@@H](O)[C@@H](O)C1 (stereo partly specified),inactive
8,Cc1ccc(CNC(=O)CSc2c3c(nc4cc(Cl)ccc24)CCCC3)cc1,inactive
9,O=C1Nc2ccccc2C2(CCN(S(=O)(=O)c3cccc(C(F)(F)F)c3)C2)O1 (stereo unspecified),inactive
10,CC(=O)Nc1cccc(-c2cn(C)c(=O)n3cc(COc4ccnn4C)nc23)c1,inactive
11,Cc1nn2c(c1-c1ccccc1-c1ccccc1)N(CC1CC1)CCC2,2.51 µM (active)
12,O=C(C1CCCN(Cc2cccc(-c3ccc(F)cc3F)c2)C1)N1CCN(Cc2ccccc2)CC1 (stereo unspecified),inactive
13,COCc1nc(C2CC(N)C2)cc(N2CCC(c3[nH]ncc3C)CC2)n1 (stereo unspecified),inactive
14,COc1ccc(OCC2CCN(CC3(O)CCCNC3)CC2)cc1 (stereo unspecified),inactive
15,O=C(NCc1cccc(F)c1)c1cccnc1N1CC2CC(C1)[C@H]1CCCC(=O)N1C2 (stereo partly specified),inactive
16,Cn1ncc2c(C(=O)NCc3cccnc3)cc(C(C)(C)C)nc21,inactive
17,COc1cccc(C(=O)N2CCCC(C(=O)N3CCC(c4nc5ccncc5[nH]4)C3)C2)c1 (stereo unspecified),inactive
18,COCC(=O)N1CCCC(C(=O)N2CCC3(CC2)CC(=O)Nc2ccccc2O3)C1 (stereo unspecified),inactive
19,COCc1nnc(NC(=O)C2c3ccccc3C(=O)N(C3CCCC3)C23CCCC3)s1 (stereo unspecified),inactive
20,CCN(CC)C(=O)CSc1nc2ccsc2c(=O)n1Cc1ccccc1Cl,inactive
